Screens (PubChem BioAssay)
RPL19A-GFP yeast – modulators of TOR pathway RPL19A-GFP in S. cerevisiae; S. cerevisiae RPL19A-GFP strain, flow cytometry, 3 h; hits give low values; percent response vs DMSO, % at 10 µM; actives 0.3% (n = 330,000); AID 2025;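 active = percent response vs DMSO below 50%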;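 note: median channel GFP fluorescence of the barcoded RPL19A-GFP strain; ratio of sample median GFP to plate DMSO average so 100% = DMSO; lower means less RPL19A-GFP as with rapamycin TOR inhibition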
CIT2 TOR yeast – alters CIT2-GFP fluorescence in TOR pathway yeast screen; S. cerevisiae CIT2-GFP strain, flow cytometry, 3 h; 100 means same as DMSO wells; GFP response vs DMSO, % at 10 µM; actives 0.065% (n = 320,000); AID 2029;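 active = GFP response relative to DMSO above a set limit, near the screen mean plus 3 SD, cut at about 150% in these data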;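 note: ratio of well median GFP fluorescence to mean of DMSO wells on the plate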
MEP2-GFP yeast – modulators of TOR pathway MEP2-GFP in S. cerevisiae. GFP response vs DMSO, % at 10 µM. S. cerevisiae MEP2-GFP strain, flow cytometry GFP, 3 h; 100% = DMSO control level. actives 0.51% (n = 330,000);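 active = GFP response versus DMSO above a set limit, roughly screen mean plus 3 SD, cut at about 180% in these data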;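 note: median GFP fluorescence of the barcode-gated MEP2-GFP cells per well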
AGP1-GFP MLPCN – yeast TOR pathway AGP1-GFP modulation; S. cerevisiae AGP1-GFP multiplex flow cytometry, 3 h; GFP as percent of DMSO wells; GFP response vs DMSO, % at 10 µM; actives 0.02% (n = 320,000);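 active = GFP response relative to DMSO above a set limit, near screen average plus 3 SD, cut at about 150% in these data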;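 note: median GFP channel fluorescence of the gated AGP1 strain per well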
LAP4 TOR yeast – yeast TOR pathway LAP4-GFP modulation; S. cerevisiae LAP4-GFP multiplex, flow cytometry GFP, 3 h; median GFP as percent of DMSO wells; GFP response vs DMSO, % at 10 µM; actives 0.34% (n = 320,000);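 active = GFP response vs DMSO above a set limit, about the screen mean plus 3 SD, cut at about 150% in these data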
LAP4-GFP pick2 – yeast LAP4-GFP modulation, second cherry pick | shares compounds with LAP4 TOR yeast | GFP response vs DMSO, % at 10 µM | actives 20% (n = 590) | S. cerevisiae LAP4-GFP strain, flow cytometry GFP, 3 h;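 active = GFP signal as percent of the solvent control above about 150%, meaning raised reporter expression, limit read from the data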;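 note: ratio of well median GFP fluorescence to plate DMSO mean so 100% = DMSO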
MEP2-GFP pick2 – reconfirmed MEP2-GFP TOR pathway modulator in yeast; shares compounds with LAP4 TOR yeast; S. cerevisiae MEP2-GFP strain, flow cytometry GFP, 3 h; GFP response vs DMSO, % at 10 µM; actives 10% (n = 590); AID 2622;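 active = GFP signal above 150% of the solvent control wells, that is a rise of more than half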;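 note: median channel GFP fluorescence of all gated yeast cells per well; ratio of median GFP to plate DMSO average so 100% = DMSO level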
RPL19A-GFP pick2 – yeast RPL19A-GFP TOR reporter modulation, second cherry pick | GFP response vs DMSO, % at 10 µM | shares compounds with LAP4 TOR yeast | actives 3% (n = 590) | S. cerevisiae RPL19A-GFP strain, flow cytometry GFP, 3 h; hits give low values; 100% means same as DMSO wells | AID 2623;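 active = under 65% GFP response relative to DMSO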;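 note: median GFP channel fluorescence per well over the all cells gate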
CIT2-GFP pick2 – reconfirmed modulator of CIT2-GFP TOR reporter in yeast; shares compounds with LAP4 TOR yeast; S. cerevisiae CIT2-GFP strain, flow cytometry GFP, 3 h; DMSO control wells read 100%; GFP response vs DMSO, % at 10 µM; actives 8% (n = 590); AID 2624;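 active = GFP response vs DMSO above about 150%, limit read from the data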;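 note: median green fluorescence per well over all gated yeast cells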
AGP1 GFP CP2 – second confirmation of modulators of TOR reporter AGP1-GFP in yeast. percent response vs DMSO, % at 10 µM. S. cerevisiae AGP1-GFP strain, flow cytometry GFP, 3 h. shares compounds with LAP4 TOR yeast. 590 tested, under 10 active;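 active = over 150 percent of DMSO response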;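 note: median GFP channel fluorescence over all cells without mother daughter split; sample median GFP divided by mean DMSO control so 100% equals DMSO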
s288c autofluor – counter-screen for compound autofluorescence in yeast s288c cells | shares compounds with LAP4 TOR yeast | fluorescence change (kMESF span) at 33 µM | S. cerevisiae s288c, 520 nm autofluorescence, flow cytometry, 3 h; hits give high values; zero means same as solvent-only cells | AID 2757 | 610 tested, under 10 active;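 active = fluorescence span over the dose series, or activity score, above about 33, limit read from the data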
TORC1 bypass – wildtype yeast growth loss with TORC1 bypass cells unaffected. shares compounds with LAP4 TOR yeast. growth rating (0-3) at 30 µM. 120 tested, under 10 active. S. cerevisiae BY4741 spot growth rating, 48-72 h; hits give low values;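 active = growth rating at most 1 for wild type yeast while the TORC1 bypass strain still grows fully, rated 3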
* hit, by the source's call; ? = inconclusive; . = not tested or not shown; [ ] = remark or other dose. A selection: hits, their analogues and other compounds. The true share with any hit is near 0.92%.

SMILES	RPL19A-GFP yeast	CIT2 TOR yeast	MEP2-GFP yeast	AGP1-GFP MLPCN	LAP4 TOR yeast	LAP4-GFP pick2	MEP2-GFP pick2	RPL19A-GFP pick2	CIT2-GFP pick2	AGP1 GFP CP2	s288c autofluor	others
O=C(Nc1ccc(C(=O)N2CCCCC2)cc1)c1ccccc1Br	103.4	101.8	217.9*	102.9	151.8*	105.2	115.3	101.0	109.9	97.8	.
Cc1cccc(C(=O)NC(=S)NNC(=O)Cc2ccccc2)c1	110.9	87.8	104.3	105.0	209.0*[may fluoresce green]	293.3*	138.1	116.0	156.1*	106.9	1.52
CC(NC(=O)COC(=O)/C(=C/c1cccs1)c1cccs1)c1ccccc1 (stereo unspecified)	104.2	94.4	100.5	103.8	90.8	.	.	.	.	.	.
COc1ccc(Cl)cc1NC(=O)CN(C)CC(=O)Nc1cc(OC)c(OC)c(OC)c1	105.7	102.9	89.5	98.3	94.3	.	.	.	.	.	.
COc1cccc2oc3cc(C#CC4(O)CCCCC4)ccc3c(=O)c12	93.9	63.7	93.7	81.1	126.6	.	.	.	.	.	.
Cc1ccc2c(c1)/C(=N/OS(=O)(=O)c1ccccc1)CCS2	94.0	98.9	104.8	102.0	103.0	.	.	.	.	.	.
COc1cccc(N=Cc2nc(-c3ccccc3)oc2OC(C)=O)c1	99.4	.	88.9	.	.	.	.	.	.	.	-0.2
CCOC(=O)C(NC(=O)c1ccccc1)=C1C=C(C)OC(C)=C1	96.7	93.1	95.2	95.8	100.7	.	.	.	.	.	.
COc1ccc(NC2CC(=O)N(CCc3ccccc3)C2=O)cc1 (stereo unspecified)	92.9	91.0	93.2	90.2	92.0	.	.	.	.	.	.
CC1=NOC(=O)/C1=C\c1ccc(-c2cc(Cl)ccc2Cl)o1	89.2	110.6	93.9	54.9	167.4*	.	.	.	.	.	1.51
Cc1ccc2c(c1)N(CC(=O)NC1CCCC1)C(=O)c1cccnc1O2	100.6	98.8	100.4	106.8	108.2	.	.	.	.	.	.
O=C(NCCNS(=O)(=O)c1ccccc1)N1CCOCC1	93.2	93.8	95.0	102.7	93.3	.	.	.	.	.	.
CCOC(=O)c1c(O)c2ccccc2n(-c2ccccc2)c1=O	58.1	?	217.9*[may fluoresce violet]	?	100.4	.	.	.	.	.	.
CN(C)c1ccc(/C=C/c2cc[n+](C)cc2)cc1	116.4	181.8*	248.7*	123.0	198.8*	.	.	.	.	.	11
O=c1c2c([N+](=O)[O-])cc([N+](=O)[O-])cc2sn1-c1ccc(Br)cc1	32.0*	37.5	78.1	11.6	62.3	107.2	96.1	94.4	102.9	99.5	.
O=C(c1cc(O)c(O)c([N+](=O)[O-])c1)c1ccccc1F	90.6	77.5	99.2	83.2	151.1*	125.2	118.8	90.3	108.5	105.8	.
CCOC(=O)CC(=O)Nc1ccc(C)cc1	99.5	103.1	102.6	95.9	93.1	99.0	101.5	99.4	99.5	100.1	.
COc1ccccc1CNC(=O)c1cccc(S(=O)(=O)N(C)c2ccccc2)c1	98.5	95.4	105.1	96.6	96.8	.	.	.	.	.	.
